Results taken from PubChem BioAssay AID1645855 (Buhrlage Lab, Dana-Farber Cancer Institute and Novartis …, 2021).
The whole screen tested about 47,000 compounds, of which about 3,100 (6.6%) were called active. The entries come from a sample that favours actives as a whole. Unmarked numbers belong to inactive results. Rule as the data show it: active = inhibition above about 30%; inactive = the rest.

Molecular target: Ubiquitin carboxyl-terminal hydrolase 17-like protein 5 (Homo sapiens) (UniProt A8MUK1)
Experiment: blocks human USP17 ubiquitin-rhodamine cleavage (AID 1645855)
Details: purified USP17, Ub-rhodamine cleavage fluorescence, 3 h; at 50 µM; active compounds read high

Chain of Ubiquitin carboxyl-terminal hydrolase 17-like protein 5 (Homo sapiens) (A8MUK1 whole entry, looked up): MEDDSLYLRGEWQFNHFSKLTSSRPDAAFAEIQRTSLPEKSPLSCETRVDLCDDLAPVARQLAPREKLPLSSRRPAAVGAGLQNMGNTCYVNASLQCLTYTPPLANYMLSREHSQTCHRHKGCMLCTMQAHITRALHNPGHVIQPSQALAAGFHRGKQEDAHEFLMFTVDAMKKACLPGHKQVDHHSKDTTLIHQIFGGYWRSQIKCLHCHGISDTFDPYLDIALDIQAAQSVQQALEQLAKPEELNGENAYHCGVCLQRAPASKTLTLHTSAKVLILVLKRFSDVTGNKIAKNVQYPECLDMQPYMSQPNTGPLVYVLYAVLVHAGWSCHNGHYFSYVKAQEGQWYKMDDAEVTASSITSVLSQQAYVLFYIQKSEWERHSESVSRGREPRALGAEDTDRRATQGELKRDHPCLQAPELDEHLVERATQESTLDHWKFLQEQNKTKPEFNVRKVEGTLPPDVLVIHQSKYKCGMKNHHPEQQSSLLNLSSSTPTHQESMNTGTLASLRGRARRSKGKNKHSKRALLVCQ

| Structure (SMILES) | inhibition |
| --- | --- |
| O=C(Nc1ccc(F)cc1F)c1cnn2c3c(cnc12)CCCCC3 | -3.64% |
| COc1ccccc1OCCC(=O)Nc1cccc(S(=O)(=O)N(C)C)c1 | 9.63% |
| Cc1ccc(-c2n[nH]c3c2CN(S(=O)(=O)C2CC2)CC3)cc1 | -2.42% |
| CCc1nc2ccc(C(=O)Nc3nc(-c4ccc5c(c4)CCN5C(=O)c4ccccc4C)c(C)s3)cc2nc1CC | -14.3% |
| CSc1nccc(-c2ccc(F)cc2)c1C#N | 82.5% (active) |
| Cc1oc(-c2ccccc2Cl)cc1C(=O)Nc1ccc(F)cc1 | -7.25% |
| CC1CCC(NC(=O)Cn2c(=O)[nH]c3ccccc3c2=O)CC1 (centres undefined) | 41.5% (active) |
| Cc1cccc(-c2nnc3ccc(N4CCC(C(=O)NC(C)Cc5ccco5)CC4)nn23)c1 (centres undefined) | 48.5% (active) |
| O=C1N(c2cccc(F)c2)c2ncccc2S(=O)(=O)N1Cc1ccccc1 | 2.92% |
| CCn1cc(CN2C[C@@H](O)[C@H](NC(=O)c3ccccn3)C2)c(C)n1 | 12.4% |
| COc1cccc(N2CCCN(C(=O)c3ccc4nc(C)[nH]c4c3)CC2)c1 | -10.9% |
| Cc1cccc(-c2nc(Nc3ccc(O)cc3)c3ccccc3n2)c1 | 69.2% (active) |
| O=c1c2ccccc2n(Cc2ccccc2Cl)c(=O)n1Cc1ccco1 | -8.56% |
| Cc1nnc(N2CCN(C(c3ccccc3)c3ccccc3)CC2)[nH]c1=O | -0.696% |
| CC(C)C(=O)Nc1nc2ccc(CCC(=O)Nc3ccc(F)cc3)cc2s1 | 43.6% (active) |
| COc1cccc(C(=O)N2CCC(c3nc4ccncc4n3C)C2)c1 (centres undefined) | 10% |
| O=C(O)COc1ccccc1C(c1c[nH]c2ccccc12)c1c[nH]c2ccccc12 | -15.6% |
| CCOC(=O)c1c(NC(=O)CNc2cc(C)ccc2C)sc(Cc2ccc3c(c2)OCO3)c1C | 5.67% |
| COc1ccc(C(=O)O)cc1S(=O)(=O)Nc1ccc(-c2ccccc2)cc1 | -9.74% |
| O=C(CN1CCC(c2nc(-c3ccccc3)no2)CC1)Nc1ccccc1 | -26.4% |
| COc1ccc(CNC(=O)c2[nH]nc3c2CCc2ccccc2-3)cc1 | 67.3% (active) |
| O=C(Nc1ccc2cn[nH]c2c1)c1cnn(-c2ccccc2)n1 | 38.2% (active) |
| O=C(CCc1nnc2ccc(N3CCCC3)nn12)NCc1ccc(F)cc1 | 11.5% |
| COc1ccc(S(=O)(=O)N(C(=O)c2ccccc2)c2ccc3oc4c(c3c2)CCCC4)cc1 | -2.79% |

| Structure (SMILES) | inhibition |
| --- | --- |
| CCc1ccc(-n2c(=O)c3ccccc3n(CC(=O)NCCC3=CCCCC3)c2=O)cc1 | 64.3% (active) |
| CCOc1ccccc1CNC(=O)CCn1c(-c2ccc(F)cc2)cc(C(C)=O)c1C | -2.37% |
| COc1ccccc1C(=O)Nc1cccc(Oc2ccccc2)c1 | 12.6% |
| Cc1ccc(F)cc1NC(=O)CN(C)Cc1ccc2c(c1)OCO2 | 1.53% |
| CCc1nnc(NC(=O)c2cc(-c3ccc(C)c(C)c3O)n[nH]2)s1 | 16.7% |
| CCc1cc(C2CCCN2S(=O)(=O)c2ccc(C(C)C)cc2)on1 (centres undefined) | 9.48% |
| Cc1cc(C)c(Cn2cccc2C2=NC(Cc3ccccc3)CO2)c(C)c1 (centres undefined) | 7.3% |
| Cc1cccc(OCCCC(=O)Nc2sc3c(c2C(N)=O)CCCC3)c1C | -11% |
| CC(C)NC(=O)[C@H](C)NC(=O)N1CCn2c1nc1ccccc12 | -12.1% |
| CCc1nc(SCC(=O)Nc2cc(Cl)ccc2Cl)c2oc3ccccc3c2n1 | 20.6% |
| CCCCc1nc2sc3c(SCC(=O)NCc4ccccc4)ncnc3c2c2c1CCC2 | 44.6% (active) |
| Cc1cccc(N2CC(C)Cn3c2nc2c3c(=O)n(CC(=O)OCc3ccccc3)c(=O)n2C)c1 (centres undefined) | -3.33% |
| CSc1ccccc1NC(=O)c1ccc(N2CCCC2)nn1 | 56.7% (active) |
| O=c1[nH]c(-c2ccccn2)nc2c1CCN(Cc1cnn(-c3ccc(F)cc3)c1)C2 | 43.5% (active) |
| Cc1ccc(C(=O)N2CCCC(c3nnc(-c4ccccc4)o3)C2)cc1F (centres undefined) | -2.67% |
| CNc1nc2c(c(=O)n1-c1ccccc1)CCN(S(C)(=O)=O)C2 | 4.69% |
| CC1CCN(S(=O)(=O)N2CCCC(C(=O)Nc3ccccc3Cl)C2)CC1 (centres undefined) | 1.17% |
| Cc1ccc(S(=O)(=O)Nc2nc3ccccc3n3nnnc23)cc1 | -34.7% |
| N#Cc1cccc(NC(=O)C2Cc3ccccc3CN2C(=O)c2ccccc2)c1 (centres undefined) | -4.46% |
| COc1cccc(NC(=O)N2C[C@H]3CN(C(C)C)CC[C@H]32)c1 | -122% |
| CC(C)OC(=O)c1cc2c(ccn2-c2ccc(F)cc2)n1Cc1ccccn1 | 9.79% |
| CC(=O)N[C@@]12CN(C)CC[C@@H]1[C@@H](c1ccccc1)N(CC(=O)Nc1ccc(F)cc1)C2 | -2.8% |
| Cn1ccnc1CN1C(=O)CO[C@H]2CN(Cc3ccc4c(c3)OCO4)C[C@H]21 | 4.69% |
| O=C(N[C@@H](C(=O)O)c1ccccc1)[C@@H](Cc1ccccc1)n1c(=O)[nH]c2ccccc2c1=O | 9.14% |

| Structure (SMILES) | inhibition |
| --- | --- |
| Cc1cc(C)nc(N(C(=O)C2CC2)c2ccc(OC(F)(F)F)cc2)n1 | 1.83% |
| O=c1c2cnc(N3CCCCC3)nc2ccn1Cc1cccnc1 | -8.83% |
| Cc1cc(-c2cncnc2-c2ccc(CNC(=O)Cc3ccccc3C)cc2)on1 | 18.8% |
| CCc1ccc(NC(=O)Cn2cnc(S(=O)(=O)N3CCOCC3)c2)cc1 | 24.3% |
| COc1cccc(-c2cc(C(=O)N3CCN(c4ccc(N5CCOCC5)nn4)CC3)[nH]n2)c1 | 33.1% (active) |
| Clc1cc2nc(N3CCN(c4ccccn4)CC3)c3nncn3c2cc1Cl | 31.5% (active) |
| COc1cc(Cn2cnc3c([nH]c4ccc(Br)cc43)c2=O)cc(OC)c1 | 26% |
| CCOC(=O)c1cc2c(ccn2-c2ccc(F)cc2)n1Cc1ncc(C)c(OC)c1C | -32% |
| Cc1ccc(-c2nc3c4c(C)c(C)n(-c5cccnc5)c4ncn3n2)cc1 | 17% |
| O=C(Cc1ccc(Cl)cc1)N1CCC2(CN(Cc3ccc(O)cc3)C2)C1 | -0.288% |
| O=C(c1sc(N2CCCCC2)nc1-c1ccccc1)c1c[nH]c2ccccc12 | -31.2% |
| O=C(C1CCCN(S(=O)(=O)N2CCOCC2)C1)N1CCN(Cc2ccccc2)CC1 (centres undefined) | -0.311% |
| COc1ccc(NC(=O)c2c(N3CCCC3=O)c3cc(F)ccc3n2C)cc1Cl | -15.2% |
| COCCn1c(=O)[nH]c2cc(C(=O)N3CCC(Cc4ccccc4)CC3)ccc2c1=O | 2.53% |
| N#Cc1ccccc1Cn1c(=O)n(CCCC(=O)NCc2ccc(F)cc2)c(=O)c2ccccc21 | 30.8% (active) |
| COc1ccc(C2C3=C(CC(c4ccc(Cl)cc4)CC3=O)Nc3ccccc3N2C(=O)c2ccc(Cl)c(Cl)c2)cc1 (centres undefined) | -7.25% |
| Cc1nn(C)cc1C(=O)Nc1cnn(C)c1C(N)=O | 5.15% |
| COc1cc(C)c(CN2CCc3c(nc4cc(-c5cc(C)on5)[nH]n4c3=O)C2)cc1OC | 4.84% |
| Cc1cc(N)nc2c1c(C)nn2-c1ncc(C(F)(F)F)cc1Cl | -15.8% |
| CCOc1ccccc1NC(=O)COc1cccc2c1OC(C)(C)C2 | 8.61% |
| CC1=C(C(=O)Nc2ccccc2)C(c2ccc(OCc3c(Cl)cccc3Cl)cc2)n2ncnc2N1 (centres undefined) | 69.4% (active) |
| COc1ccc(-c2noc(C3(c4ccccc4)CCOCC3)n2)cc1 | 19.3% |
| O=C(C1CCc2nc(N3CCOCC3)ncc2C1)N1CCCCCC1 (centres undefined) | -6.44% |
| CCN1CCN(S(=O)(=O)c2ccc3c(c2)CC(C)N3C(=O)C2CC2)CC1 (centres undefined) | 2.74% |

| Structure (SMILES) | inhibition |
| --- | --- |
| CC1(C)Cc2c(c(-c3ccco3)nc3sc4c(SCCCc5ccccc5)ncnc4c23)CO1 | 69.7% (active) |
| NC(=O)c1ccc(NC(=O)Cc2cc(-c3ccc(Cl)cc3)on2)cc1 | 58.4% (active) |
| Cc1ccc(S(=O)(=O)N2Cc3ccccc3CN3C(=O)NC(=O)C3C2)cc1 (centres undefined) | 4.38% |
| CC(NC(=O)c1ccc2ncnc(N3CCOCC3)c2c1)c1ccccc1 (centres undefined) | 9.89% |
| CCC(=O)Nc1nc2cc(NC(=O)c3ccc(OC)cc3)ccc2s1 | 30.9% (active) |
| c1cncc(-c2nnc3n2C2(CCCCC2)Cc2ccccc2-3)c1 | -1.82% |
| CCOc1ccc(NC(=S)Nc2ccc(Cc3ccncc3)cc2)cc1 | 7.13% |
| COc1ccccc1NC(=O)N1CCN(Cc2nc3ccccc3o2)CC1 | -4.24% |
| CC(Oc1ccccc1)C(=O)Nc1ccc(-c2cn3cccnc3n2)cc1 (centres undefined) | 41.4% (active) |
| CC1Oc2ccc(NC(=O)c3ccc4c(c3)CCC4)cc2NC1=O (centres undefined) | -11% |
| CC1=NS(=O)(=O)N(Cc2ccccc2)C=C1C(=O)Nc1cc(F)ccc1F | -4.7% |
| CC(OC(=O)c1cn(-c2ccccc2)nc1-c1cccnc1)C(=O)Nc1cccc(S(=O)(=O)N(C)C)c1 (centres undefined) | 41.1% (active) |
| O=C(Nc1ccc(Cl)c(S(=O)(=O)N2CCOCC2)c1)c1cc(-c2ccccc2Cl)nc2ccccc12 | -12.8% |
| O=C(NCC1CC1)c1ccc2c(c1)nc1n2CCN(Cc2ccccn2)C1=O | -18.5% |
| Cc1nnc2c(NC(=O)Cc3cccc(C(F)(F)F)c3)cccn12 | -9.8% |
| Cc1ccc(Cn2cc(C(=O)O)c(S(=O)(=O)N3CCOCC3)n2)cc1 | -22.5% |
| COC(=O)c1cccc(Nc2c(-c3ccccc3)nc3cnc(Br)cn23)c1 | -68.2% |
| COc1cc(CNc2nn[nH]n2)ccc1OCc1ccc(C)cc1 | 5.1% |
| CCCNC(=O)c1nn(-c2ccc(F)cc2)c2c1CCCCC2 | 3.82% |
| O=C(c1ccc(F)cc1)N1CCCC(c2nc(-c3ccccc3)no2)C1 (centres undefined) | 11.7% |
| Cc1cccc(NS(=O)(=O)c2ccc3nnc(C)n3c2)c1 | 4.3% |
| COCCn1c(=O)[nH]c2cc(C(=O)NCCNc3ccc([N+](=O)[O-])cc3C#N)ccc2c1=O | 53.7% (active) |
